Shown are actives, neighbours in structure and some others; about 4.1% of the full set was active somewhere.
DAX1 inh-1: DAX1 (NR0B1) inhibitors, primary screen, cell-based, HEK293, Gal4-DAX1, luciferase luminescence; Nuclear receptor subfamily 0 group B member 1 (Homo sapiens), P51843; HEK293 Gal4-DAX1 luciferase reporter; inhibition, % at 6.75 µM; hit rate 0.99% among 340,000; AID 504766, 2011;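 active = inhibition above the mean over all tested compounds plus 3 SD, cut at about 4.2% in these data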;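 note: 0% = DAX1-transfected cells with DMSO and 100% = empty-vector control cells with DMSO; inhibition shows as a rise in luminescence from relieved DAX1 repression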
Target sequence (P51843 207-470 limits assumed): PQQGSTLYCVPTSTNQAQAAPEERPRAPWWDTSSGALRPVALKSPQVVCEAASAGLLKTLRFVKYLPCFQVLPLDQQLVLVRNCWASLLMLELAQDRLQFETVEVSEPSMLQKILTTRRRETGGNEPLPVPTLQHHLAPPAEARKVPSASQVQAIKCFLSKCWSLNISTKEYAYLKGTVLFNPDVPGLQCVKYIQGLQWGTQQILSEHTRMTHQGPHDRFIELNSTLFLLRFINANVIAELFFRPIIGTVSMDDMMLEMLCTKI
hgDAF12 agonist: H. glycines DAF-12 receptor agonists, primary screen, cell-based, luminescence, HEK293, GAL4 fusion, UAS-luciferase; Nuclear hormone receptor DAF-12 (Heterodera glycines), GAL4 fusion; AID 687014, 2013; hit rate 1.8% among 370,000; HEK293 GAL4-hgDAF12 UAS-luciferase reporter, agonist luminescence; normalized to butyrate control; activation, % at 6.8 µM;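 active = activation above a cutoff set at the mean of all screened compounds plus 3 SD, cut at about 10% in these data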;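 note: 0% = DMSO wells and 100% = sodium butyrate wells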
ssDAF12 agonist: S. stercoralis DAF-12 nuclear receptor activators, primary screen, cell-based, luminescence, HEK293, GRIP1 co-expression, lit1-tk-luc; hit rate 1% among 370,000; Nuclear hormone receptor DAF-12 (Strongyloides stercoralis); activation, % at 6.8 µM; HEK293 ssDAF-12/GRIP1 lit1-tk-luc reporter; % of 3 µM dafachronic acid response; AID 652126, 2013;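 active = activation above the mean over all tested compounds plus 3 SD, cut at about 0.9% in these data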;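 note: 0% = DMSO-only wells and 100% = 3 µM delta7-dafachronic acid wells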
DAX1 inh-2: DAX1 (NR0B1) inhibitors on StAR promoter, primary screen, cell-based, luminescence, SF-1 (NR5A1), full-length DAX-1 | HEK293T StAR-luciferase reporter, SF-1/DAX-1 repression relief | AID 652010, 2013 | hit rate 1.1% among 370,000 | inhibition, % at 6.8 µM;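 active = inhibition above the mean over all tested compounds plus 3 SD, cut at about 3.6% in these data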;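 note: 0% = DAX-1 cells with DMSO and 100% = cells lacking DAX-1 with DMSO; higher inhibition means more luminescence from relief of DAX-1 repression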
hcDAF12 agonist: H. contortus DAF-12 nuclear receptor activators, primary screen, cell-based, luminescence, HEK293, lit1-tk-luc reporter; HEK293 hcDAF-12 lit1-tk-luc reporter; 0% DMSO, 100% Δ7-dafachronic acid; activation, % at 6.8 µM; hit rate 1.4% among 370,000; AID 652067, 2013;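 active = activation above the mean of all tested compounds plus 3 SD, cut at about 5.5% in these data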;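 note: 100% = response to 3 µM Δ7-dafachronic acid high control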
* = called active by the depositor.

`COc1ccc(-c2nnc(-c3ccccc3O)o2)cc1` gave DAX1 inh-1 1, hgDAF12 agonist 12*, ssDAF12 agonist 0, DAX1 inh-2 2 and hcDAF12 agonist 2.
`O=C(CCNc1cccc(Cl)c1)c1cccs1` gave DAX1 inh-1 -1, hgDAF12 agonist 5, ssDAF12 agonist 1.4*, DAX1 inh-2 1 and hcDAF12 agonist 3.
Screening O=C(NCCO)C1(C(=O)C2CC2)CC(c2ccccn2)=NO1 (centres undefined) returned hgDAF12 agonist -2, ssDAF12 agonist -1, DAX1 inh-2 1 and hcDAF12 agonist -1.
CCCCCn1c(C)c(CC(=O)Nc2ccc(Oc3cccnc3)c(C)c2)c2ccccc21 was read as hgDAF12 agonist -1, ssDAF12 agonist 0, DAX1 inh-2 1 and hcDAF12 agonist -1.
CCc1cccc2c(C(C)c3ccccc3O)c[nH]c12 (centres undefined) was read as hgDAF12 agonist 5, ssDAF12 agonist 2.2*, DAX1 inh-2 0 and hcDAF12 agonist 4.
Nc1[nH]c(C(=O)c2ccccc2)c(-c2cccc(C(F)(F)F)c2)c1C(=O)NCCc1c[nH]c2ccccc12 was read as hgDAF12 agonist -3, ssDAF12 agonist -2, DAX1 inh-2 -1 and hcDAF12 agonist -3.
Screening CCC1CC(C(=O)O)CC(=O)N1 (centres undefined) returned hgDAF12 agonist -2, ssDAF12 agonist -1, DAX1 inh-2 -1 and hcDAF12 agonist 0.
`CS(=O)(=O)c1ccc2nc(NC(=O)Nc3ccc(Cl)c(Cl)c3)sc2c1` gave DAX1 inh-1 0, hgDAF12 agonist -1, ssDAF12 agonist 1.9*, DAX1 inh-2 0 and hcDAF12 agonist -2.
`CNCCOc1ccc(Cl)c(Cl)c1` gave DAX1 inh-1 5.3*, hgDAF12 agonist -3, ssDAF12 agonist -1, DAX1 inh-2 0 and hcDAF12 agonist -1.
For Cc1cccc(NC(=S)NCc2ccccn2)c1 the results were DAX1 inh-1 0, hgDAF12 agonist 1, ssDAF12 agonist -1, DAX1 inh-2 2 and hcDAF12 agonist -1.
For CCCCNC(=O)c1cc2c(-c3ccc(Cl)cc3)nn(C)c2s1 the results were DAX1 inh-1 4, hgDAF12 agonist 6, ssDAF12 agonist 0, DAX1 inh-2 -1 and hcDAF12 agonist 5.9*.
Screening Nc1nc2ccccc2n1C(=O)c1ccc(F)cc1 returned DAX1 inh-1 -3, hgDAF12 agonist 10, ssDAF12 agonist 0, DAX1 inh-2 3.9* and hcDAF12 agonist 6.
c1ccc(CSc2ccc(-c3cccs3)nn2)nc1 was read as DAX1 inh-1 1, hgDAF12 agonist 12*, ssDAF12 agonist -1, DAX1 inh-2 3.8* and hcDAF12 agonist 0.
Cc1ccc(-c2cc(C(=O)NCCCn3ccnc3)no2)cc1 was read as DAX1 inh-1 0, hgDAF12 agonist 8, ssDAF12 agonist -1, DAX1 inh-2 0 and hcDAF12 agonist -2.
Screening O=C(CNC(=O)c1ccccc1Cl)c1ccccc1 returned DAX1 inh-1 4, hgDAF12 agonist 13*, ssDAF12 agonist 0, DAX1 inh-2 1 and hcDAF12 agonist 2.
Screening COc1cc(C2c3cc(O)c(OC)cc3CC(C(=O)O)C2CO)ccc1O (centres undefined) returned DAX1 inh-1 -2, hgDAF12 agonist -2, ssDAF12 agonist -1, DAX1 inh-2 0 and hcDAF12 agonist -2.
Screening Cc1cccc(NC(=O)Nc2ccc3c(c2)CCC3)c1 returned DAX1 inh-1 1, hgDAF12 agonist 6, ssDAF12 agonist -1, DAX1 inh-2 4.1* and hcDAF12 agonist 1.
`Cc1oc(-c2ccccc2)cc1C(=O)Nc1ccccc1` gave DAX1 inh-1 -1, hgDAF12 agonist 5, ssDAF12 agonist -1, DAX1 inh-2 0 and hcDAF12 agonist 1.
`O=C(N/N=C/c1ccc(Cl)cc1Cl)c1ccc2nc[nH]c2c1` gave DAX1 inh-1 0, hgDAF12 agonist 0, ssDAF12 agonist -1, DAX1 inh-2 -1 and hcDAF12 agonist -1.
`Cc1ccc(OC(=O)c2cccc(S(=O)(=O)N3CCCC3)c2)c(-n2nc3ccccc3n2)c1` gave DAX1 inh-1 4, hgDAF12 agonist 11*, ssDAF12 agonist -1, DAX1 inh-2 2 and hcDAF12 agonist 1.
COc1ccc(NC(=O)C(c2ccccc2F)n2c(=O)c(-c3cc4ccccc4[nH]3)nc3ccccc32)cc1 (centres undefined) was read as hgDAF12 agonist 12*, ssDAF12 agonist 1, DAX1 inh-2 0 and hcDAF12 agonist 4.
`N#CCCN(C(=O)COC(=O)c1ccc2ccccc2n1)c1ccccc1` gave DAX1 inh-1 0, hgDAF12 agonist 4, ssDAF12 agonist -1, DAX1 inh-2 1 and hcDAF12 agonist 1.
O=C(NCc1ccc(Cl)cc1)C(=O)NCC1OCCN1C(=O)c1cccs1 (centres undefined) was read as DAX1 inh-1 1, hgDAF12 agonist 0, ssDAF12 agonist -1, DAX1 inh-2 0 and hcDAF12 agonist 6.2*.
Screening COC(=O)[C@]12C[C@H](CC(=O)NCCc3ccccc3OC)C(=O)N(CCc3ccc(OC)c(OC)c3)C1=C[C@H](C(C)(C)C)O[C@@H]2C returned hgDAF12 agonist 1, ssDAF12 agonist -2, DAX1 inh-2 -2 and hcDAF12 agonist -2.
For CN(Cc1ccccc1Cl)C(=O)CCNC(=O)c1ccco1 the results were DAX1 inh-1 10*, hgDAF12 agonist 0, ssDAF12 agonist -1, DAX1 inh-2 2 and hcDAF12 agonist -1.
`O=C(c1cc(F)cc(F)c1)N1CCCC(c2nc(-c3cccs3)no2)C1` (centres undefined) gave hgDAF12 agonist 1, ssDAF12 agonist -1, DAX1 inh-2 0 and hcDAF12 agonist -1.
`CCCC(C(=O)NCC1CCCO1)N(C(=O)CNS(=O)(=O)c1ccccc1)c1ccc(F)cc1` (centres undefined) gave DAX1 inh-1 4.6*, hgDAF12 agonist -1, ssDAF12 agonist -1, DAX1 inh-2 0 and hcDAF12 agonist -2.
CCOC(=O)N1CCN(C(=S)NCCOC)CC1 was read as DAX1 inh-1 1, hgDAF12 agonist 1, ssDAF12 agonist -1, DAX1 inh-2 0 and hcDAF12 agonist 0.
Screening S=C(Nc1ccc2[nH]ccc2c1)NC1CCCCC1 returned DAX1 inh-1 4.7*, hgDAF12 agonist 9, ssDAF12 agonist 0, DAX1 inh-2 1 and hcDAF12 agonist 2.
For Cc1ccc(S(=O)(=O)Nc2ccc(C(=O)N3CCOCC3)cc2)cc1 the results were DAX1 inh-1 0, hgDAF12 agonist 1, ssDAF12 agonist -1, DAX1 inh-2 0 and hcDAF12 agonist -1.
Screening NC(=O)c1ccccc1OCc1cccc2ccccc12 returned DAX1 inh-1 1, hgDAF12 agonist 0, ssDAF12 agonist -2, DAX1 inh-2 0 and hcDAF12 agonist -2.
